Assay results: PubChem BioAssay (EPA / NIEHS)
Inconclusive results are not listed. The source made the active and inactive calls. How the source made its calls, unless noted: active means hit-call score of the fitted dose curve at least 0.9, where 1 is the maximum; inconclusive means response in the unintended direction; inactive means score below 0.9.

Tests used:
[1] = read-out: Cytochrome P450 3A4 (Homo sapiens) (UniProt P08684); experiment: CLD_CYP3A4_48hr: CellzDirect (CLD) Gene Expression Assay for xenobiotic metabolism (CYP3A4) at 48 hours (AID 2283698)
In short: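 CYP3A4 induction read by qNPA chemiluminescence after 48 h, with fresh dosing solutions on consecutive days, in cultured human hepatocytes (two donors). Vehicle 0.2% DMSO as baseline; microscopy-based cytotoxicity annotated yes/no alongside data.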

[2] = read-out: Cytochrome P450 2B6 (Homo sapiens) (UniProt P20813); experiment: CLD_CYP2B6_48hr: CellzDirect (CLD) Gene Expression Assay for xenobiotic metabolism (CYP2B6) at 48 hours (AID 2283699);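 further: actives raise transcript level above DMSO so potency reflects induction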
In short: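 CYP2B6 transcript induction, read by quantitative nuclease protection (S1 digestion, chemiluminescent detection) 48 h after dosing, is fitted upward against 0.2% DMSO. Cultured human liver primary cells, two donor preparations, received fresh chemical daily over multiple concentrations.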

[3] = read-out: Cytochrome P450 2C9 (Homo sapiens) (UniProt P11712); experiment: CLD_CYP2C9_48hr: CellzDirect (CLD) Gene Expression Assay for xenobiotic metabolism (CYP2C9) at 48 hours (AID 2283701; active means hit-call score of the fitted dose curve at least 0.9, where 1 is the maximum; inactive means score below 0.9)
In short: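 mRNA level measured by quantitative nuclease protection (S1 digestion, chemiluminescent detection) in lysates of human primary hepatocytes exposed 48 h with daily re-dosing. Induction fitted positively versus 0.2% DMSO; morphology-based cytotoxicity flagged yes/no.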

[4] = read-out: xenobiotic metabolism (CYP1A2), CYP1A2 (gene 1544); experiment: CLD_CYP1A2_48hr: CellzDirect (CLD) Gene Expression Assay for xenobiotic metabolism (CYP1A2) at 48 hours (AID 2283703)
In short: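 Cytotoxicity was flagged yes/no from morphology, while CYP1A2 transcript induction was detected by qNPA chemiluminescence after a 48-hour exposure. Human primary hepatocyte cultures from separate donors received fresh dosing solutions daily over two days, with 0.2% DMSO as vehicle and baseline.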

[5] = read-out: xenobiotic metabolism (CYP1A1), CYP1A1 (gene 1543); experiment: CLD_CYP1A1_48hr: CellzDirect (CLD) Gene Expression Assay for xenobiotic metabolism (CYP1A1) at 48 hours (AID 2283705)
In short: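 CYP1A1 transcript measured by quantitative nuclease protection (chemiluminescent) 48 h after two daily treatments of human hepatocyte cultures, versus 0.2% DMSO. Morphology-based cytotoxicity flags accompany data; two donor preparations used.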

[6] = read-out: organic anion transporter (SLCO1B1), SLCO1B1 (gene 10599); experiment: CLD_SLCO1B1_48hr: CellzDirect (CLD) Gene Expression Assay for organic anion transporter (SLCO1B1) at 48 hours (AID 2283707)
In short: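 SLCO1B1 transcript quantified by qNPA with chemiluminescent readout after 48 h of once-daily chemical exposure. Cultured human primary hepatocytes came from two donors, with 0.2% DMSO vehicle; positive-direction fitting against DMSO, cytotoxicity flagged by morphology.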

[7] = read-out: glucuronosyltransferase (UGT1A1), UGT1A1 (gene 54658); experiment: CLD_UGT1A1_48hr: CellzDirect (CLD) Gene Expression Assay for glucuronosyltransferase (UGT1A1) at 48 hours (AID 2283709);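 further: actives increase expression relative to DMSO so potency refers to induction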
In short: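 Quantitative nuclease protection assay (chemiluminescent) for UGT1A1 mRNA at 48 h in human hepatocyte cultures from two donors, redosed daily with fresh solutions. Induction fitted relative to 0.2% DMSO; phase-contrast morphology annotated cytotoxicity.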

[8] = read-out: sulfotransferase (SULT2A), SULT2A1 (gene 6822); experiment: CLD_SULT2A_48hr: CellzDirect (CLD) Gene Expression Assay for sulfotransferase (SULT2A) at 48 hours (AID 2283710);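 further: hits raise SULT2A1 transcript above the 0.2% DMSO vehicle baseline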
In short: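 SULT2A1 transcript measured by qNPA chemiluminescence in human primary hepatocyte cultures after 48 h, with fresh dosing solutions on two consecutive days; gain-of-signal fitting against 0.2% DMSO vehicle; cytotoxicity annotated from phase-contrast morphology.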

[9] = read-out: HMG-CoA synthase (HMGCS2), HMGCS2 (gene 3158); experiment: CLD_HMGCS2_48hr: CellzDirect (CLD) Gene Expression Assay for HMG-CoA synthase (HMGCS2) at 48 hours (AID 2283711)
In short: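 mRNA induction read by qNPA chemiluminescence, 48 h after dosing. Cultured primary human liver cells (two donor preparations) received fresh compound daily over two days against 0.2% DMSO vehicle; morphology-based cytotoxicity noted alongside.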

[10] = CEETOX_H295R_MTT_cell_viability: Viability Assessment in the CeeTox HT-H295R MTT Assay (AID 2283718; active means hit-call score of the fitted dose curve at least 0.9, where 1 is the maximum; inactive means score below 0.9;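 on AC50: curve fitted both ways so AC50 may mark viability loss or gain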)
In short: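 H295R cells prestimulated 48 h with 10 uM forskolin, then exposed 48 h to test chemical (0.1% DMSO final). Viability by MTT (0.5 mg/ml, 4 h, 37 C), absorbance 570/650 nm; percent change versus DMSO, bidirectional fit.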

[11] = read-out: Glyceraldehyde-3-phosphate dehydrogenase (Homo sapiens) (UniProt P04406); experiment: CLD_GAPDH_48hr: CellzDirect (CLD) Gene Expression Assay for Baseline Control (Glyceraldehyde 3-phosphate dehydrogenase) at 48 hours (AID 2283706);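 further: active means higher GAPDH mRNA than DMSO vehicle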
In short: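 GAPDH baseline-control readout: qNPA chemiluminescent mRNA quantitation in human liver primary cells 48 h after daily dosing on two consecutive days, vehicle 0.2% DMSO; gain of signal fitted against DMSO, cytotoxicity flagged by phase-contrast morphology.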

[12] = STM_H9_OrnithineISnorm_perc: Stemina devTOX quickPredict H9 human embryonic stem cell (hESC)-based Assay for Ornithine (ORN) Metabolite Biomarker, Normalized (AID 2283712; active means hit-call score of the fitted dose curve at least 0.9, where 1 is the maximum; inactive means score below 0.9;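 further: ornithine released into spent medium during last day measured by mass spectrometry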)
In short: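 Ornithine secreted by H9 hESCs after 72h compound treatment (daily media/compound renewal) was quantified in final-day media by UPLC-HRMS. Values are isotope-standard-normalized, expressed relative to 0.1% DMSO, fitted in positive direction.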

[13] = STM_H9_CystineISnorm_perc: Stemina devTOX quickPredict H9 human embryonic stem cell (hESC)-based Assay for Cystine (CYSS) Metabolite Biomarker, Normalized (AID 2283713; active means hit-call score of the fitted dose curve at least 0.9, where 1 is the maximum; inactive means score below 0.9)
In short: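 Cells are held undifferentiated and treated for 72h, receiving fresh medium with compound every 24h. Cystine secreted during the final day is quantified by UPLC-HRMS against a labeled spike-in, then expressed relative to the DMSO vehicle median.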

[14] = STM_H9_OrnCyssISnorm_ratio: Stemina devTOX quickPredict H9 human embryonic stem cell (hESC)-based Assay for Ornithine (ORN):Cystine (CYSS) Ratio (AID 2283714)
In short: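 H9 hESC, 72h, q24h re-dose; last-day media → acetonitrile deproteinization → UPLC-HRMS. ORN:CYSS ratio from isotope-normalized EIC areas, vs 0.1% DMSO; MTX references on each plate.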

[15] = read-out: alkyl and aryl transferase (GSTA2), GSTA2 (gene 2939); experiment: CLD_GSTA2_48hr: CellzDirect (CLD) Gene Expression Assay for alkyl and aryl transferase (GSTA2) at 48 hours (AID 2283708);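 further: active means mRNA induction above DMSO vehicle baseline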
In short: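 GSTA2 mRNA quantified by qNPA chemiluminescence in human primary hepatocyte lysates after 48 h of daily fresh chemical dosing. Increases fitted against 0.2% DMSO vehicle baseline; cytotoxicity from morphology annotated yes/no.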

[16] = CLD_ACTIN_48hr: CellzDirect (CLD) Gene Expression Assay for Baseline Control (Actin) at 48 hours (AID 2283702)
In short: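 Background-control actin mRNA read by qNPA chemiluminescence at 48 h. Human hepatocyte cultures from two donors received fresh multi-concentration chemical doses daily for two days; 0.2% DMSO served as vehicle baseline.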

Sequence of Cytochrome P450 3A4 (Homo sapiens) (P08684 whole entry, looked up): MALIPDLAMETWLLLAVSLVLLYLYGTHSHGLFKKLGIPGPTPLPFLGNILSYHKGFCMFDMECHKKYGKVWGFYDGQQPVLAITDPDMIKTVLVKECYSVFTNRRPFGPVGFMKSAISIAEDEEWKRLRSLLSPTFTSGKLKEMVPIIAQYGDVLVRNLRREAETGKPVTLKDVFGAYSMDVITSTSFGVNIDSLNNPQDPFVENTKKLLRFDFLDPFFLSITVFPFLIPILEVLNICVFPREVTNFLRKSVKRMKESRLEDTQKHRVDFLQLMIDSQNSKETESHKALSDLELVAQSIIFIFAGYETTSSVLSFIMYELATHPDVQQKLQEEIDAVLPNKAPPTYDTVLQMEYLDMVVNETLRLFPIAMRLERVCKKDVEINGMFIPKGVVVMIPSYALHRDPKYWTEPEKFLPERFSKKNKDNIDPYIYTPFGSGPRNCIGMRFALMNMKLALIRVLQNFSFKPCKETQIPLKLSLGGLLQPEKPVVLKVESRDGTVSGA
Sequence of Glyceraldehyde-3-phosphate dehydrogenase (Homo sapiens) (P04406 whole entry, looked up): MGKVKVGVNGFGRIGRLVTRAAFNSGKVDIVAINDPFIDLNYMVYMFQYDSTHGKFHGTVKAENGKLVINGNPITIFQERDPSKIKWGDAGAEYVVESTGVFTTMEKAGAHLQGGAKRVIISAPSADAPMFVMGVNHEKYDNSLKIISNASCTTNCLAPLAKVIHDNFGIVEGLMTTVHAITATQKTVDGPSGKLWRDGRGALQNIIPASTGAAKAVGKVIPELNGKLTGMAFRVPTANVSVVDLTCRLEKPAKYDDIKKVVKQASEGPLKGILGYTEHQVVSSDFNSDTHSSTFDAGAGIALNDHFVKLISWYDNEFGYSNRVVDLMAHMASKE

With `Cc1c(COC(=O)[C@@H]2[C@H](/C=C(\Cl)C(F)(F)F)C2(C)C)cccc1-c1ccccc1` the AC50 [1] was 4.01 µM (active), the AC50 [2] was 3390 nM (active) and the outcome [3] was “inactive”. The outcome [4] was “inactive”, the AC50 [5] was 20 µM (active) and the outcome [6] was “inactive”. For the same molecule, the outcome [7] was “inactive”, the AC50 [8] was 5.45 µM (active) and the outcome [9] was “inactive”. For the same molecule, the outcome [10] was “inactive”.
With `CC1(C)CON(Cc2ccccc2Cl)C1=O` the AC50 [1] was 5.13 µM (active), the AC50 [2] was 3230 nM (active) and the outcome [3] was “inactive”. For the same molecule, the outcome [4] was “inactive”, the outcome [11] was “inactive” and the outcome [7] was “inactive”. The outcome [8] was “inactive”, the outcome [12] was “inactive” and the AC50 [13] was 72.5 µM (active). The AC50 [14] was 68.8 µM (active) and the outcome [10] was “inactive”.
In the case of `CCOc1nc(F)cc2nc(S(=O)(=O)Nc3c(Cl)cccc3Cl)nn12`, the AC50 [1] is reported as 3.13 µM (active), the AC50 [2] is reported as 7880 nM (active) and the outcome [3] is reported as “inactive”. The outcome [4] was “inactive”, the outcome [5] was “inactive” and the outcome [7] was “inactive”. For the same molecule, the outcome [8] was “inactive”, the outcome [9] was “inactive” and the AC50 [12] was 0.007 µM (active). For the same molecule, the AC50 [13] was 0.0249 µM (active).
In the case of `CCN(CC)c1nc(C)cc(OP(=S)(OC)OC)n1`, the AC50 [1] is reported as 3.58 µM (active), the AC50 [2] is reported as 684 nM (active) and the AC50 [4] is reported as 7.6 µM (active). For the same molecule, the AC50 [5] was 9.28 µM (active), the outcome [8] was “inactive” and the outcome [10] was “inactive”.
In the case of `CCOP(=S)(OCC)Oc1nc(Cl)n(C(C)C)n1`, the AC50 [1] is reported as 2.52 µM (active), the AC50 [2] is reported as 427 nM (active) and the outcome [3] is reported as “inactive”. The AC50 [4] was 5.78 µM (active), the AC50 [5] was 5.35 µM (active) and the outcome [8] was “inactive”. The outcome [12] was “inactive”, the AC50 [13] was 50.5 µM (active) and the AC50 [14] was 54.9 µM (active). For the same molecule, the outcome [10] was “inactive”.
In the case of `COC(=O)N(C(=O)N1CO[C@@]2(C(=O)OC)Cc3cc(Cl)ccc3C2=N1)c1ccc(OC(F)(F)F)cc1`, the AC50 [1] is reported as 5.15 µM (active), the AC50 [2] is reported as 505 nM (active) and the AC50 [4] is reported as 4.25 µM (active). For the same molecule, the AC50 [5] was 2.72 µM (active) and the outcome [8] was “inactive”.
In the case of `CCNP(=S)(OC)O/C(C)=C/C(=O)OC(C)C` (stereo not given), the AC50 [1] is reported as 0.654 µM (active), the AC50 [2] is reported as 598 nM (active) and the outcome [3] is reported as “inactive”. For the same molecule, the AC50 [4] was 1.99 µM (active), the AC50 [5] was 3.99 µM (active) and the outcome [8] was “inactive”. The AC50 [12] was 50 µM (active), the AC50 [13] was 75.5 µM (active) and the AC50 [14] was 72.6 µM (active). For the same molecule, the outcome [10] was “inactive”.
With `CSC(=O)c1c(C(F)F)nc(C(F)(F)F)c(C(=O)SC)c1CC(C)C` the AC50 [1] was 0.645 µM (active), the AC50 [2] was 416 nM (active) and the outcome [3] was “inactive”. For the same molecule, the AC50 [4] was 6.64 µM (active), the AC50 [5] was 20 µM (active) and the outcome [6] was “inactive”. For the same molecule, the outcome [7] was “inactive” and the outcome [8] was “inactive”.
With `COC(=O)c1c(C(F)F)nc(C(F)(F)F)c(C2=NCCS2)c1CC(C)C` the AC50 [1] was 1.9 µM (active), the AC50 [2] was 378 nM (active) and the outcome [3] was “inactive”. The AC50 [4] was 1.66 µM (active), the AC50 [5] was 8.66 µM (active) and the AC50 [15] was 20 µM (active). The AC50 [8] was 1.7 µM (active) and the AC50 [10] was 38.8 µM (active).
In the case of `CN/C(=N\[N+](=O)[O-])NCc1cnc(Cl)s1`, the outcome [10] is reported as “inactive”.
For `Cn1c(-c2ccccc2)cc(-c2ccccc2)[n+]1C`, the outcome [16] was “inactive”, the outcome [5] was “inactive” and the outcome [8] was “inactive”. The AC50 [12] was 25.3 µM (active), the AC50 [13] was 10.9 µM (active) and the AC50 [14] was 20 µM (active).
